“And” between values parts separate entries of the source, which are not always exact repeats. Equal values may be shown once. Where a name gives a salt, the structure may show the parent alone.
Assays:
Test in all cases: cell viability relative to vehicle control; higher = less cytotoxic
Settings in all cases: 10 µM
K562 = test system: K562
In short: (§1)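 Mutant clones made by CRISPR editing and their isogenic wild-type counterparts, from four leukaemia lines, were exposed to a single 10 µM dose of each library compound for 48 h. The supernatant was then removed and CellTiter-Glo luminescence was read. Viability was reported as percent of the on-plate vehicle control.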

MARIMO = test system: MARIMO
In short: as §1

MOLM14 = test system: MOLM14
In short: as §1

OCI-AML2 = test system: OCI-AML2
In short: as §1

SMILES	cell viability (K562; SRSF2 genotype: SRSF2 P95H/wt)	cell viability (K562; SRSF2 genotype: SRSF2 wt/wt) [%]	cell viability (MARIMO; SRSF2 genotype: SRSF2 P95H/wt) [%]	cell viability (MARIMO; SRSF2 genotype: SRSF2 wt/wt) [%]	cell viability (MOLM14; SRSF2 genotype: SRSF2 P95H/wt) [%]	cell viability (MOLM14; SRSF2 genotype: SRSF2 wt/wt) [%]	cell viability (OCI-AML2; SRSF2 genotype: P95H/wt) [%]	cell viability (OCI-AML2; SRSF2 genotype: wt/wt) [%]
CCCC1CC(C(=O)NC(C(C)Cl)C2OC(SC)C(O)C(O)C2O)N(C)C1 (centres undefined) [Clindamycin alcoholate]	104% and 98%	102	98.5	107	103	108	107	98.6
Cc1c(CN2CCC(Nc3ncnc4sc(CC(F)(F)F)cc34)CC2)ccc2[nH]c(C#N)cc12	3.04% and 4.05%	17.5	42.9	41.7	4.02	3.33	0.4	9.25
NC(=O)Nc1cc(-c2cccc(F)c2)sc1C(=O)N[C@H]1CCCNC1	3.91% and 4.76%	6.23	13.3	13.4	1.02	0.84	2.47	8.51
CC[C@@H]1C(=O)N(C)c2cnc(Nc3ccc(C(=O)N[C@H]4CC[C@H](N5CCN(CC6CC6)CC5)CC4)cc3OC)nc2N1C(C)C [BI6727 (Volasertib)]	3.41% and 6.94%	9.46	12.2	16.7	3.23	0.61	4.52	11.5
CCCCCCCCCCCC[N+](C)(C)CCOc1ccccc1 [Domiphen Bromide]	7.02% and 4.79%	5.16	0.45	0.55	0.35	0.39	0.4	0.43
Nc1ccc(S(=O)(=O)Nc2ccccn2)cc1 [Sulfapyridine (Dagenan)]	94.3% and 101%	97.1	97.7	107	103	100	106	97.6
NC(=O)N1CCC(CC(=O)N2CCC([C@H]3c4ncc(Br)cc4CCc4cc(Cl)cc(Br)c43)CC2)CC1	49.1% and 62.3%	52.4	44.8	45.7	37.4	35.7	38	32
O=c1cc(N2CCOCC2)oc2c(-c3ccccc3)cccc12	76.7% and 86.9%	91.8	66.6	64.8	51.5	45.6	47.5	49.4
CN(CC(=O)N(Cc1ccc(C2CCCCC2)cc1)c1ccc(C(=O)NO)cc1)S(=O)(=O)c1c(F)c(F)c(F)c(F)c1F	0.47% and 0.41%	0.42	0.5	0.67	0.26	0.33	0.18	0.24
C[C@H](CCC(=O)O)[C@H]1CC[C@H]2[C@@H]3[C@H](O)C[C@@H]4C[C@H](O)CC[C@]4(C)[C@H]3C[C@H](O)[C@]12C [Sodium cholate]	103% and 101%	94.5	88.2	96.6	89.8	93.4	88	96.5
O=C1CN(/N=C/c2ccc(-c3ccc([N+](=O)[O-])cc3)o2)C(=O)N1 [Dantrolene sodium hemiheptahydrate]	93.8% and 97.3%	104	96.4	104	100	101	100	94.3
O=c1ccoc2cc(O)ccc12 [7-Hydroxy-4-chromone]	102% and 95.6%	93.5	99.1	104	98.9	104	97.1	96.3
Nc1ccn([C@@H]2CS[C@H](CO)O2)c(=O)n1 [Lamivudine (Epivir)]	100% and 99.5%	102	105	104	99.8	105	106	114
CC(=O)OC(C)C(C)C(=O)OCC12C3CC(C)(C)[C@H](O[C@@H]1C[C@]1(C)C3=CCC3C4(C)CCC(O[C@@H]5O[C@H](C(=O)O)[C@@H](O[C@H]6O[C@H](CO)[C@@H](O)[C@H](O)[C@H]6O)[C@H](O)[C@H]5O[C@@H]5OC[C@@H](O)[C@H](O)[C@H]5O)[C@](C)(CO)C4CCC31C)C2O (some centres undefined) [Sodium Aescinate]	90.7% and 98.9%	93.9	95.5	96.8	89.4	92.3	88.5	93.2
CCCC(=O)O[C@]1(C(=O)COC(C)=O)CC[C@H]2[C@@H]3C[C@H](F)C4=CC(=O)C=C[C@]4(C)[C@@]3(F)[C@@H](O)C[C@@]21C [Difluprednate]	96.9% and 99%	99.4	102	100	91.2	92.1	109	107
N#Cc1ccc(C(c2ccc(C#N)cc2)n2cncn2)cc1 [Letrozole]	95.7% and 97.2%	91.9	91.9	94	96.8	92.3	87.5	90.1
CCCCNc1ccc(C(=O)OCCN(C)C)cc1 [Tetracaine hydrochloride (Pontocaine)]	99.3% and 87.2%	90.7	93.4	105	92.2	96.2	94	98.4
CCNC(=O)c1noc(-c2cc(Cl)c(O)cc2O)c1-c1ccc(OC)cc1	20.7% and 32.8%	25.5	31.9	25.1	2.02	2.25	16.2	20.2
